# Measurements as given in PubChem BioAssay.
# Several values for one entry are separate records, joined by “and”; a condition that tells them apart may be missing. Equal values may be shown once. Results filed as inconclusive are left out. Activity calls are given as the source filed them.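 Rule for the calls, unless noted: active = compounds whose cell count with miR-34 switched on is under 0.7 times the count with it off; inactive = the rest.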
# How the values were obtained:
# [1] = stimulators of nuclear beta-catenin in C2C12, primary screen, imaging, WNT3A-conditioned medium, mouse C2C12, NPC library (AID 1117326; in the data active = nuclear beta-catenin stimulation mostly above about 4.2%, no sharp cut-off; inactive = mostly below about 10%); conditions: stronger effect = higher value
# [2] = stimulators of insulin release from INS-1E, primary screen, cell-based, 5 mM glucose, NPC library (AID 1117329;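 active = compound raises insulin release from rat beta cells at 5 mM glucose, no numeric limit stated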); conditions: rat INS-1E insulin secretion, at 10 µM, stronger effect = higher value
# [3] = growth inhibition of GSK3B-pretreated HCT116 cells – cell-based, CellTiter-Glo, 0.2 to 20 µM (AID 1117336;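 active = compounds lowering colon cancer cell viability after pretreatment blocking the GSK3B kinase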); conditions: HCT116 viability after GSK3B inhibitor, at 20 µM, stronger effect = higher value
# [4] = inhibition of endothelial tube formation, primary screen, imaging, VEGF stimulated, CD31 staining, tube area, NPC library (AID 1117340;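 active = compound that reduces growth-factor-driven endothelial tube area in a mixed cell culture, no cutoff stated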); conditions: VEGF-stimulated ADSC/ECFC co-culture, at 10 µM, stronger effect = higher value
# [5] = glucagon-like peptide 1 release enhancers, primary assay, NCI-H716 cell line, NPC library (AID 1117341;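 active = compound raises GLP1 secretion from the human gut endocrine cells, with no numeric limit stated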); conditions: NCI-H716 cells, at 10 µM, stronger effect = higher value
# [6] = HCT116 colon cancer cell growth inhibition, primary screen, CellTiter-Glo luminescence, NPC library (AID 1117342;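 active = compounds that lower survival of HCT116 colon cancer cells in the luminescence readout, no numeric limit stated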); conditions: at 20 µM (top of the series)
# [7] = CellTiter-Glo luminescent readout of SW480 viability loss, NPC library primary (AID 1117343;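 active = compounds that lower viability of the colon cancer cells in the luminescence readout, with no numeric limit stated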); conditions: CellTiter-Glo luminescence; at 20 µM (top of the series) unless noted
# [8] = decreased DLD-1 cellular survival, CellTiter-Glo luminescent readout, NPC compound collection, primary HTS (AID 1117346;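 active = compounds that lower survival of DLD-1 colon cancer cells in the luminescence readout, no cutoff given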); conditions: DLD-1 viability, CellTiter-Glo luminescence; at 20 µM (top of the series)
# [9] = differential killing of epithelial or mesenchymal cells, primary screen, imaging, PC-3E GFP, TEM4-18 mCherry, co-culture (AID 1345086;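 active = compounds killing one labelled cell type while sparing the other, by normalised counts and ratio limits, not self-fluorescent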;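 note: cells exposed to compound for 72 h before imaging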;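 for red/green cell ratio (normalised): normalised mesenchymal count divided by normalised epithelial count so high means epithelial killing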); conditions: imaging cell counts, at 1 µM
# [10] = biological target: NAD(+) hydrolase SARM1 (Homo sapiens) (UniProt Q6SZW1); experiment: SARM1 TIR NADase inhibitors, cell lysate, NAD-Glo luminescence (AID 1508614;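 active = compound whose remaining NAD level is above about 45 nM, limit read from the data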;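 note: higher remaining NAD means stronger inhibition of SARM1 NADase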); conditions: SAM-TIR HEK293T lysate NADase, at 1 µM, stronger effect = higher value
# Chain of NAD(+) hydrolase SARM1 (Homo sapiens) (Q6SZW1 whole entry, looked up): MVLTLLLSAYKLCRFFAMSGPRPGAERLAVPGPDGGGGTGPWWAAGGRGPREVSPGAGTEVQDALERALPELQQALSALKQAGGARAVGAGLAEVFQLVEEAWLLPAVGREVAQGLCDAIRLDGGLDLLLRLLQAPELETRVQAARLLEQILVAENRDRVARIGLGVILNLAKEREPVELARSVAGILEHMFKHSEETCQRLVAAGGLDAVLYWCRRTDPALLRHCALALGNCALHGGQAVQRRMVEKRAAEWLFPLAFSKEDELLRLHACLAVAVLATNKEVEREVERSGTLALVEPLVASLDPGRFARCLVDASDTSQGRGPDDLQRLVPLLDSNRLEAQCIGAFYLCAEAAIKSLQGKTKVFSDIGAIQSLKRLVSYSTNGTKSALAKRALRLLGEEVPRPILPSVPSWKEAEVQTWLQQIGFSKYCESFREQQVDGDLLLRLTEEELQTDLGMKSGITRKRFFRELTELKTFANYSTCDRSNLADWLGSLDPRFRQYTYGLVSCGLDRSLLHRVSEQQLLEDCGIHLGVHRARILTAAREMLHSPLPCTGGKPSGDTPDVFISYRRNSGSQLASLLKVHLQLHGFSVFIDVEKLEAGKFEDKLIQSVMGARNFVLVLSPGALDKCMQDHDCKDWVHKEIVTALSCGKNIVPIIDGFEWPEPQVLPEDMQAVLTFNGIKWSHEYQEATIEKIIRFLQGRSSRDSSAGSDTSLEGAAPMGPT
# [11] = tested on: Aerobactin synthetase IucA (Klebsiella pneumoniae); experiment: IucA aerobactin synthetase inhibitors, biochemical, Tocris library, absorbance (AID 1345561; call rule not given here;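 note: 100% = enzyme without compound and 0% = no enzyme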); conditions: purified IucA enzyme assay, absorbance (OD) read-out; stronger effect = lower value;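 tested at 8 µM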
# [12] = sensitizers of A549 cells to miR-34 induction, primary screen, imaging, A549 dox-inducible miR-34, nuclei and caspase counts (AID 1347080); conditions: A549 miR-34 inducible, Hoechst nuclei count, 48 h
# [13] = viability rescue of complex I mutant cybrids, primary screen, cell-based, galactose medium, ATP luminescence (AID 1645843;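 active = z-score of at least 1.8 in each of two replicates, scored against plate mean and spread of sample wells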;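 note: positive z means more ATP and so rescue of galactose-driven cybrid death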); conditions: complex I mutant cybrid cells, 72 h, stronger effect = higher value
# [14] = growth inhibition of DIPG glioma cells, dose response, cell-based, SU-DIPG-XIII, MIPE4.0, CellTiter-Glo, qHTS (AID 1347061; cut-off not given, nearly all actives have AC50 up to about 37 µM;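 note: cells exposed to compound for 48 hours before readout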); conditions: SU-DIPG-XIII viability, CellTiter-Glo ATP luminescence
# [15] = liver-stage malaria parasite growth inhibition, primary screen, cell-based, HepG2, luciferase luminescence, HepG2 viability (AID 624349; in the data active = parasite load remaining mostly below about 12%, no sharp cut-off; inactive = mostly above about 10%;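 note: 100% = mean of DMSO negative control wells on the same plate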); conditions: P. berghei liver stage in HepG2, luciferase luminescence, concentration not given here; parasite load remaining: stronger effect = lower value; viability: measured here: HepG2 viability without parasites
# [16] = survival rescue of mitochondrial mutant cells in low glucose, primary screen, MELAS cybrids, Rieske KO mouse fibroblasts, CellTiter-Glo (AID 1508586;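 active = mean z-score across replicates of 1.96 or higher in either the MELAS or the Rieske mutant cell line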;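 note: z relative to plate mean and SD of compound and empty wells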)
# [17] = stronger effect = lower value, cell number ratio, induced over uninduced
# [18] = measured here: relative caspase fold change +Dox/-Dox
# [19] = measured here: total cells with miR-34 induction, stronger effect = lower value
# [20] = measured here: total cells without miR-34 induction
structure (smiles),measurement,setting,value
CC1(C)[C@@H]2CC[C@@]1(C)C(=O)C2,nuclear beta-catenin stimulation,[1]; at 10 µM,0.2% (inactive)
same,nuclear beta-catenin stimulation,"[1]; stimulation, at 2 µM",0.6%
same,insulin secretion stimulation,[2],2.4% (inactive)
same,viability decrease,[3],2.6% (inactive)
same,tube area decrease,[4],-4.3% (inactive)
same,GLP1 secretion stimulation,[5],-0.1% (inactive)
same,inhibition of viability,[6],10.9% (inactive)
same,viability decrease (inhibition),[7],2.9% (inactive)
same,viability decrease (inhibition),[8],15.5% (inactive)
same,red/green cell ratio (normalised),"[9]; actives lie on both sides, counts scaled to control wells, 1 = unselective",0.84 (inactive)
same,normalised cell number,[9]; measured here: epithelial PC-3E GFP cell survival,1.25
same,normalised cell number,[9]; measured here: mesenchymal TEM4-18 mCherry cell survival,1.05
same,remaining NAD,[10],10 nM (inactive)
NCCNC(=O)c1ccc(Cl)cn1,nuclear beta-catenin stimulation,[1]; at 10 µM,1.5% (inactive)
same,nuclear beta-catenin stimulation,"[1]; stimulation, at 2 µM",0.2%
same,insulin secretion stimulation,[2],-1.7% (inactive)
same,viability decrease,[3],-5.05% (inactive)
same,tube area decrease,[4],-14.8% (inactive)
same,GLP1 secretion stimulation,[5],-1.7% (inactive)
same,inhibition of viability,[6],-6.5% (inactive)
same,viability decrease (inhibition),[7],16.3% (inactive)
same,viability decrease (inhibition),[8],-10.3% (inactive)
same,remaining activity,[11],98% (inactive)
same,fold change,[12]; [17],0.873 (inactive)
same,fold change,[12]; [18],1.55
same,cell count,[12]; [19],8230
same,cell count,[12]; [20],9430
same,z-score,[13],0.045 (inactive)
CCn1ccnc1CC1COc2ccccc2O1 (stereo not drawn),nuclear beta-catenin stimulation,[1]; at 10 µM,1.8% (inactive)
same,nuclear beta-catenin stimulation,"[1]; stimulation, at 2 µM",0.3%
same,insulin secretion stimulation,[2],-3.2% (inactive)
same,viability decrease,[3],-16.7% (inactive)
same,tube area decrease,[4],-3.6% (inactive)
same,GLP1 secretion stimulation,[5],0% (inactive)
same,inhibition of viability,[6],1.63% (inactive)
same,viability decrease (inhibition),[7],7.7% (inactive)
same,viability decrease (inhibition),[8],-5.9% (inactive)
same,remaining activity,[11],82.4% (inactive)
same,fold change,[12]; [17],1.08 (inactive) and 0.969 (inactive)
same,fold change,[12]; [18],1.15 and 0.987
same,cell count,[12]; [19],10600 and 8940
same,cell count,[12]; [20],9870 and 9220
same,z-score,[13],0.675 (inactive) and 1.33 (inactive)
OC(CN1CCC(Cc2ccc(F)cc2)CC1)c1ccc(Cl)cc1 (stereo not drawn),nuclear beta-catenin stimulation,[1]; at 10 µM,2% (inactive)
same,nuclear beta-catenin stimulation,"[1]; stimulation, at 2 µM",2.8%
same,insulin secretion stimulation,[2],2.2% (inactive)
same,viability decrease,[3],78.9% (active)
same,tube area decrease,[4],-4.2% (inactive)
same,GLP1 secretion stimulation,[5],2.9% (inactive)
same,inhibition of viability,[6],78.6% (active)
same,viability decrease (inhibition),[7],67.1% (active)
same,viability decrease (inhibition),[8],75.2% (active)
same,remaining activity,[11],78.5% (inactive)
same,outcome,[14],inactive
same,fold change,[12]; [17],1.15 (inactive) and 0.894 (inactive)
same,fold change,[12]; [18],0.858 and 1.23
same,cell count,[12]; [19],6880 and 8360
same,cell count,[12]; [20],6000 and 9350
same,z-score,[13],-0.6 (inactive) and 0.185 (inactive)
CCN1CCC[C@H]1CNC(=O)c1c(OC)ccc(Br)c1OC,parasite load remaining,[15],122% (inactive) and 75.7% (inactive)
same,viability,[15],119% and 100%
same,nuclear beta-catenin stimulation,[1]; at 10 µM,0.4% (inactive)
same,nuclear beta-catenin stimulation,"[1]; stimulation, at 2 µM",-0.6%
same,insulin secretion stimulation,[2],6.1% (inactive)
same,viability decrease,[3],-9.5% (inactive)
same,tube area decrease,[4],19.3% (active)
same,GLP1 secretion stimulation,[5],0.8% (inactive)
same,inhibition of viability,[6],6.8% (inactive)
same,viability decrease (inhibition),[7],-6.9% (inactive)
same,viability decrease (inhibition),[8],6.8% (inactive)
same,remaining activity,[11],89% (inactive)
same,fold change,[12]; [17],0.989 (inactive) and 0.971 (inactive) and 0.881 (inactive)
same,fold change,[12]; [18],0.662 and 1.03 and 1.37
same,cell count,[12]; [19],9050 and 9640 and 10200
same,cell count,[12]; [20],9150 and 9920 and 11500
same,z-score,"[16]; MELAS cybrid survival, CellTiter-Glo 48 h, stronger effect = higher value",0.167 (inactive) and 0.0526 (inactive)
same,z-score,"[16]; Rieske KO mouse fibroblast survival, CellTiter-Glo 72 h",-0.0474 and -0.355
same,z-score,[13],0.63 (inactive) and 0.485 (inactive)
